# Assay results reported in the supplement of paper PMC4206467.
# Test system: Perkinsus marinus PRA240
# Experiment: ATP content (proliferation) relative to DMSO control; higher = more parasite growth (less inhibition)
# Settings: 20 µM; 4 days
# Description: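 Perkinsus marinus PRA240 trophozoites (2-5x10^6 cells/ml, 100 µl, 96-well) were exposed once to MMV Malaria Box compounds at 20 µM (0.1% DMSO) in triplicate. ATP content (ATPlite bioluminescence) was read at day 4 post-exposure and normalised to DMSO + cells control wells (100% activity). Compounds were identified by joining plate and well to the Malaria Box list.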
row,Structure (SMILES),ATP content
1,c1ccc2c(NCCc3c[nH]c4ccccc34)c3ccccc3nc2c1,179%
2,COCCNC(=O)c1ccc(OC2CCN(Cc3ccc(F)c(F)c3)CC2)c(Cl)c1,86.4%
3,CN1c2ccccc2N(C)C1c1ccc2c(c1)OCO2,87.3%
4,O=C(Nc1ccc(-c2nc3ccccc3[nH]2)cc1)c1ccc(Cl)c(Cl)c1,97.8%
5,O=C(NC1CCCC1)c1ccc(N2CCC(NCc3cccc(C(F)(F)F)c3)CC2)cc1,103%
6,CCOc1ccc(CCNC(=O)c2cccs2)cc1OCC,67.6%
7,O=C(Nc1cccc(C2=NCCN2)c1)Nc1cccc(C2=NCCN2)c1,128%
8,O=C(NCC1Cc2cccc(-c3ccncc3)c2O1)c1csc2c1CCCC2 (centres undefined),114%
9,CCN(CC)CCCNc1nc(-c2ccc(Cl)cc2)nc2ccccc12,99.6%
10,O=C(NCc1ccco1)C1CCN(S(=O)(=O)c2ccc(Br)cc2)CC1,147%
11,CC1(c2ccccc2)Nc2ccccc2-c2nc3ccccc3n21 (centres undefined),109%
12,COc1ccc(CN2CCCC(C(=O)c3ccc(C(F)(F)F)cc3)C2)c(O)c1 (centres undefined),117%
13,CCOc1ccc(C2N(C)c3ccccc3N2C)cc1,131%
14,COc1ccc(CCN2CCC(CN(C)Cc3cnn(-c4ccccc4)c3)CC2)cc1,110%
15,COc1ccc2nc(C)cc(Nc3ccccc3O)c2c1,163%
16,CN(C)CCNc1cc(-c2ccccc2)nc2ccccc12,106%
17,CCCCCn1c(=N)n(CC(O)COc2cccc(C)c2)c2ccccc21 (centres undefined),127%
18,CCOc1cccc2sc(N(Cc3cccnc3)C(=O)C3CCCCC3)nc12,79.5%
19,COc1ccc(-c2nonc2NC(=O)c2cccc(Cl)c2)cc1OC,135%
